This is a sample that favours compounds with a hit; in the whole collection about 3.3% have one here.
AmpC inh no detg = blocks E. coli AmpC beta-lactamase in detergent-free assay; AmpC nitrocefin hydrolysis, absorbance 480 nm, 0.0001% Triton; AID 485341; P00811; actives 0.52% (n = 330,000); Potency, µM (titrated, usually from 57.1 µM), actives largely listed as inhibitors; also: nearly all actives have a fitted effect of over 20% in size
Target sequence (P00811 whole entry, looked up): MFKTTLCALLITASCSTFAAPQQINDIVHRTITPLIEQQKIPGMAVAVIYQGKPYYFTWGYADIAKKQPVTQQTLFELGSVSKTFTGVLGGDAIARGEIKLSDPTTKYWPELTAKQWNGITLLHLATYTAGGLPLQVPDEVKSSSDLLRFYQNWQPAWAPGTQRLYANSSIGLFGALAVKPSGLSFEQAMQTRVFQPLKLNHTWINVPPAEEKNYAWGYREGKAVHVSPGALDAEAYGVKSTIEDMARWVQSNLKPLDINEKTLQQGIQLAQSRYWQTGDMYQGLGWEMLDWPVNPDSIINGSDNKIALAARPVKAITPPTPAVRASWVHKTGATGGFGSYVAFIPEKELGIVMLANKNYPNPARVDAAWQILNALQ
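AmpC (5.3 nM in the dispensed reagent) in 20 mM phosphate pH 7.0 with 0.01% (detergent screen) or 0.0001% Triton X-100 was preincubated with compounds for 15 min at room temperature. Nitrocefin was then added from an 800 uM solution, and hydrolysis was followed at 480 nm.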
Tb PYK inh = inhibitors of Trypanosoma brucei pyruvate kinase. TbPYK enzyme, Kinase-Glo Plus ATP luminescence, 45 min. Potency, µM (series often up to 76.8 µM), actives largely listed as inhibitors. actives 0.12% (n = 410,000); also: nearly all actives have a fitted effect of over 50% in size
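Luminescent Kinase-Glo Plus end-point after 45 min room-temperature reaction of T. brucei pyruvate kinase started with 130 uM ADP (final). Buffer TEA 50 mM pH 7.2 with KCl, MgCl2, BSA, Tween-20; titration-based qHTS with fitted concentration-effect curves.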
RE007 growth inh = less growth of the S. pombe RE007 Vpr strain; S. pombe RE007 Vpr strain, BacTiter-Glo ATP luminescence, 24 h; Potency, µM (highest dose often 92.2 µM), actives largely listed as inhibitors; actives 0.21% (n = 360,000); AID 651644; active = well fitted falling curve with a large enough effect; inconclusive = small, poorly fitted or top-dose-only effect; inactive = no such curve, though single readings can be large or run the other way; also: nearly all actives have a fitted effect of over 50% in size
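Fission yeast RE007 carrying one integrated HIV-1 vpr copy, seeded at OD 0.01 in PMG+AL medium with 23 nL pinned compound. Grown 24 h at 30 degrees; viability read by BacTiter-Glo luminescence after 5 min.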
SARS PLpro yeast = SARS-CoV PLP inhibition in yeast | Potency, µM (highest dose often 32.9 µM), hits mostly activators | actives 0.19% (n = 330,000) | S. cerevisiae expressing SARS-CoV PLpro, growth rescue; calls by dose curve; also: nearly all actives have a fitted effect of over 55% in size
Sm TGR block = blocks Schistosoma mansoni thioredoxin glutathione reductase; purified TGR, DTNB reduction, TNB absorbance 405 nm; Potency, µM (top dose mostly 114 µM), hits mostly inhibitors; AID 485364; actives 3% (n = 360,000); Q962Y6; also: nearly all actives have a fitted effect of over 60% in size
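TGR 20 nM + NADPH 100 uM (dispensed conc.), cpd preinc 15 min RT; start with NADPH (500 uM addition) then DTNB (15 mM addition). Kinetic TNB absorbance, 405 nm filter. Four-parameter Hill fit across titration.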
AmpC detergent = inhibitors of E. coli AmpC beta-lactamase with detergent. AmpC hydrolysis of nitrocefin, absorbance 480 nm, 0.01% Triton. actives 0.041% (n = 370,000). Potency, µM (doses to about 114 µM), most hits filed as inhibitors; also: nearly all actives have a fitted effect of over 25% in size
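AmpC (5.3 nM in the dispensed reagent) in 20 mM phosphate pH 7.0 with 0.01% (detergent screen) or 0.0001% Triton X-100 was preincubated with compounds for 15 min at room temperature. Nitrocefin was then added from an 800 uM solution, and hydrolysis was followed at 480 nm.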
Hits are given with their value. Unless noted, calls follow the shape of the dose curve; as a rule, active = well fitted curve in the direction sought with a large enough effect; inconclusive = small, poorly fitted or top-dose-only effect, or another doubt; inactive = no such curve, though single readings can be large; an effect the other way counts as inactive or inconclusive.

How did CN(C)CC/C=C1/c2cc(F)ccc2Sc2ccc(Cl)cc21 do in these assays?
Tb PYK inh: inactive; RE007 growth inh: inactive

How did CC(C)Oc1cccc(C(=O)Nc2ccc(N3CCN(C)CC3)cc2)c1 do in these assays?
AmpC inh no detg: inactive; Tb PYK inh: inactive; RE007 growth inh: inactive; SARS PLpro yeast: inactive; Sm TGR block: 39.8µM; AmpC detergent: inactive

How did Cc1ccc2c(c1)c1c(c(=O)n(-c3ccccc3)c(=O)n1CC(=O)c1ccc(F)cc1)n2C do in these assays?
Tb PYK inh: inactive; Sm TGR block: inactive; AmpC detergent: inactive

What do the screens show for `C#CCOCCOCCOCCNc1nc(N2CCN(C(=O)[C@H](CCC(=O)O)n3cc(CN)nn3)CC2)nc(N2CCN(C(=O)[C@H](CCC(=O)O)n3cc([C@@H](N)[C@H](C)CC)nn3)CC2)n1`?
AmpC inh no detg: inactive; Tb PYK inh: inactive; RE007 growth inh: inactive; SARS PLpro yeast: inactive

What do the screens show for `COc1cc(C)c2c(c1C=O)Oc1c(c(C)c(O)c3c1C(O)OC3=O)OC2=O` (stereo not given)?
AmpC inh no detg: inactive; Tb PYK inh: inactive; RE007 growth inh: inactive; SARS PLpro yeast: inactive; Sm TGR block: 20µM; AmpC detergent: inactive

How did COc1ccc(-c2cnc(C)o2)cc1S(=O)(=O)Nc1ccc(C)c(N(C)C)c1 do in these assays?
Tb PYK inh: inactive; Sm TGR block: inactive; AmpC detergent: inactive

Results for COc1cccc(F)c1C(=O)NC(=O)Nc1ccc2nc(C)oc2c1 ?
AmpC inh no detg: inactive; Tb PYK inh: inactive; RE007 growth inh: inactive; SARS PLpro yeast: inactive; Sm TGR block: 31.6µM; AmpC detergent: inactive

Results for CC(C)N(CC(=O)Nc1ccc(Cl)cc1C(F)(F)F)C(=O)CCl ?
AmpC inh no detg: inactive; Tb PYK inh: inactive; RE007 growth inh: inactive; SARS PLpro yeast: inactive; Sm TGR block: 18µM; AmpC detergent: inactive

How did CCOc1ccc(N2CC(NC(=O)c3cccc4ccccc34)CC2=O)cc1 (stereo not given) do in these assays?
AmpC inh no detg: 32µM; Tb PYK inh: inactive; RE007 growth inh: inactive; SARS PLpro yeast: inactive; Sm TGR block: inactive; AmpC detergent: inconclusive

How did CC(=O)Nc1ccc(Nc2nc3ccc(C)cc3n3nnnc23)cc1 do in these assays?
Tb PYK inh: inactive; Sm TGR block: inactive; AmpC detergent: inactive

How did COC(=O)c1scc(-c2ccc(C)cc2)c1S(=O)(=O)N1CCN(c2ccc(OC)cc2)CC1 do in these assays?
Tb PYK inh: inactive; Sm TGR block: inactive; AmpC detergent: inactive

How did Cc1ccc(NC(=O)Cn2cc(S(=O)(=O)NC(C)C)c(S(=O)(=O)NC(C)C)c2)cc1Cl do in these assays?
Tb PYK inh: inactive; Sm TGR block: inactive; AmpC detergent: inactive

How did COc1cc(NC(=O)c2noc3c2CC(C)CC3)c(OC)cc1Cl (stereo not given) do in these assays?
Tb PYK inh: inactive; Sm TGR block: inactive; AmpC detergent: inactive

What do the screens show for `O=C1CCCC(=O)C1C1c2ccccc2CCN1C(=O)CCl` (stereo not given)?
AmpC inh no detg: inactive; Tb PYK inh: inactive; RE007 growth inh: inactive; SARS PLpro yeast: inactive; Sm TGR block: 45µM; AmpC detergent: inactive

How did N=c1n(CCO)c2ccccc2n1Cc1ccccc1F do in these assays?
Tb PYK inh: inactive; Sm TGR block: inactive; AmpC detergent: inactive

What do the screens show for `O=C(OC1CCOC1=O)c1ccccc1C(=O)c1ccc(Cl)c([N+](=O)[O-])c1` (stereo not given)?
AmpC inh no detg: inactive; Tb PYK inh: inactive; RE007 growth inh: inactive; SARS PLpro yeast: inactive; Sm TGR block: 25µM; AmpC detergent: inactive

What do the screens show for `Cc1ccc(S(=O)(=O)N2CCOC23CCN(C(=O)c2ccc(Cl)cc2Cl)CC3)cc1`?
AmpC inh no detg: inactive; Tb PYK inh: inactive; RE007 growth inh: inactive; SARS PLpro yeast: inactive; Sm TGR block: 7.9µM; AmpC detergent: inactive

What do the screens show for `C#CCOCCOCCOCCNc1nc(N2CCN(C(=O)[C@H](Cc3ccc(O)cc3)n3cc([C@@H](N)CC(C)C)nn3)CC2)nc(N2CCN(C(=O)[C@H](Cc3ccc(O)cc3)n3cc([C@@H](N)CC(C)C)nn3)CC2)n1`?
AmpC inh no detg: inactive; SARS PLpro yeast: inactive; Sm TGR block: 17.8µM; AmpC detergent: inactive

How did Cc1ccc(Cl)cc1Nc1nc2ccccc2n2c(C)nnc12 do in these assays?
Tb PYK inh: inactive; Sm TGR block: inactive; AmpC detergent: inactive

What do the screens show for `Cc1cc(C)c(NC(=O)c2c[nH]c(=S)n2-c2ccc(F)cc2)c(C)c1`?
AmpC inh no detg: inactive; Tb PYK inh: 7.9µM; RE007 growth inh: inactive; SARS PLpro yeast: inactive; Sm TGR block: inactive; AmpC detergent: inactive

What do the screens show for `c1csc(-c2nn3c(-c4ccncc4)nnc3s2)c1`?
AmpC inh no detg: inactive; SARS PLpro yeast: inactive; Sm TGR block: inactive; AmpC detergent: inconclusive

How did CCC1CN(C)C2Cc3c([nH]c4ccccc34)C(=O)CC1C2C(=O)OC (stereo not given) do in these assays?
AmpC inh no detg: inactive; Tb PYK inh: inactive; RE007 growth inh: inactive; SARS PLpro yeast: inactive; Sm TGR block: 45µM; AmpC detergent: inactive

What do the screens show for `CCOC(=O)C1CCN(Cc2ccc(OC)c(C)c2OC)CC1`?
AmpC inh no detg: inactive; Tb PYK inh: inactive; RE007 growth inh: inactive; SARS PLpro yeast: inactive; Sm TGR block: inactive; AmpC detergent: inconclusive

What do the screens show for `CCOc1ccc(CN2CCNC(=O)C2CC(=O)N(C)Cc2nonc2C)cc1` (stereo not given)?
AmpC inh no detg: inactive; Tb PYK inh: inactive; RE007 growth inh: inactive; SARS PLpro yeast: inactive; Sm TGR block: inactive; AmpC detergent: inactive

How did Cc1cc(C(=O)OCC(=O)NNC(=O)c2cccs2)ccc1[N+](=O)[O-] do in these assays?
AmpC inh no detg: inactive; Tb PYK inh: inactive; RE007 growth inh: inactive; SARS PLpro yeast: inactive; Sm TGR block: inactive; AmpC detergent: inactive

How did CCc1ccc(-n2nc3ccc(NC(=O)c4cc(Cl)c(OC)c(Cl)c4)cc3n2)cc1 do in these assays?
Tb PYK inh: inactive; Sm TGR block: inactive; AmpC detergent: inactive

Results for Cc1cc(C(=O)OCC(=O)N2CC(=O)Nc3ccccc32)c(C)n1-c1ccccc1 ?
AmpC inh no detg: inactive; Tb PYK inh: inactive; SARS PLpro yeast: inactive; Sm TGR block: inactive; AmpC detergent: inactive

How did CCOc1ccc(S(=O)(=O)Nc2ccc3c(c2)c(C(C)=O)c(C)n3S(=O)(=O)c2ccc(OCC)cc2)cc1 do in these assays?
Tb PYK inh: inactive; Sm TGR block: inactive; AmpC detergent: inactive

Results for CCCc1nnc(NC(=O)c2nc(S(=O)(=O)Cc3ccc(C)cc3)ncc2Cl)s1 ?
AmpC inh no detg: inactive; Tb PYK inh: inactive; RE007 growth inh: inactive; SARS PLpro yeast: inactive; Sm TGR block: 25.1µM; AmpC detergent: inactive

High-throughput results from PubChem BioAssay.
